DRD3 agonist – agonists of human D3 dopamine receptor; D3R DiscoveRx beta-arrestin cells, luminescence, 90 min; 0.58% of 410,000 active; max activation, %; AID 652048; in the data active means max activation above about 30%; further: 0% is about no effect
Target sequence (P35462 whole entry, looked up): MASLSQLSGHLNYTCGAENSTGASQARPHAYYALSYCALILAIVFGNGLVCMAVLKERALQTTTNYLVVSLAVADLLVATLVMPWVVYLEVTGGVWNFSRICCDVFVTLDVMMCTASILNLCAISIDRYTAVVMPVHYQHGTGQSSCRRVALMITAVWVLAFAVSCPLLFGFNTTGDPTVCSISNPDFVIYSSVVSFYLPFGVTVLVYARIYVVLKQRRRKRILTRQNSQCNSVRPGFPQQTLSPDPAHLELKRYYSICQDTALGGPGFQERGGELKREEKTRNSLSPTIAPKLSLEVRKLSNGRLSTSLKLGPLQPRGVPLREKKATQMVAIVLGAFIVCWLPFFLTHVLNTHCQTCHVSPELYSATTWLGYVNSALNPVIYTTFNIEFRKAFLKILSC
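Agonist-mode cell screen: cells plated at 1500/well and incubated overnight at 37 °C, then exposed to library compounds for 90 min at 37 °C. Detection reagent was added for 30–60 min at room temperature, and luminescence was read.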
S2 tox – cell viability loss in ATXN counter-screen. S2 cells (HEK-293 line with an ATXN2-luciferase reporter) viability, CellTiter-Fluor protease fluorescence, 24 h. Potency, µM (highest dose often 56.7 µM), actives largely listed as cytotoxic. 0.49% of 400,000 active. AID 651635; further: potency means the concentration at half of the fitted maximal effect; nearly all actives have a fitted effect of over 40% in size
D3 antag – D3 dopamine receptor (human) antagonism. max response, negative = inhibition, %. D3R cells, DiscoveRx beta-arrestin luminescence, antagonist mode; stronger effect = lower value. P35462. 2.5% of 360,000 active; in the data active means max response below about -50%; inconclusive means no clear call, values can overlap the other calls; further: on the % scale 0 is the no-effect control and ±100 the full control effect
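Cells plated overnight at 1500 cells/well, then exposed to library compounds with dopamine controls for 90 minutes at 37 degrees C. DiscoveRx reagent added for 30–60 minutes at room temperature; luminescence read, quantitative HTS format.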
ATXN2 expr inh – ATXN2 expression inhibition; HEK-293 ATXN2-luciferase reporter, luminescence, 24 h; Potency, µM (series often up to 57 µM), for the others: at the highest dose activity change, negative = inhibition, most hits filed as inhibitors; 0.72% of 360,000 active; further: potency means the concentration at half of the fitted maximal effect; on the % scale 0 is the no-effect control and ±100 the full control effect; nearly all actives have a fitted effect of over 55% in size
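ATXN2-luciferase reporter cells (luciferase flanked by upstream and downstream ATXN2 gene portions) were treated 24 h at 37 °C with compounds at up to 57 uM. SteadyGlo luminescence gave expression; GF-AFC fluorescence gave viability.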
TGFb inhibitor – blocks TGF-b signaling. HepG2 CAGA-GFP TGF-b/SMAD3 reporter, GFP fluorescence, 18 h; TGF-beta stimulated, 500 pg/mL final. 1.2% of 410,000 active. Potency, µM (series often up to 46.1 µM), without a hit: top-dose activity, negative = inhibition, actives largely listed as inhibitors; further: potency means the concentration at half of the fitted maximal effect; on the % scale 0 is the no-effect control and ±100 the full control effect; nearly all actives have a fitted effect of over 65% in size
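TGF-beta reporter screen: HEPG2 CAGA-GFP, 1% FBS, 500 pg/mL TGF-beta final, 18 h; per-cell GFP summed per well; curves fitted and categorized by class.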
HepG2 tox – HepG2 cytotoxicity, counter-screen for TGF-b inhibitors. HepG2 CAGA-GFP viability, ATP luminescence, 18 h. Potency, µM (titrated, usually from 46.1 µM), for inactives: at the top dose activity change, negative = cytotoxicity, usual class: cytotoxic. 0.76% of 410,000 active; further: potency means the concentration at half of the fitted maximal effect
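CellTiter-Glo luminescence gave cytotoxicity after 18 hours at 37 degrees C. The cells were HepG2 CAGA-GFP in 1% FBS DMEM, stimulated with 500 pg/mL TGF-beta after compound addition. %Activity was normalised to no-cell wells (complete cell-killing) and DMSO (no toxicity), and curves were fitted and classified.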
Active calls of the source: *; i = inactive; ? = inconclusive; / = not tested or not shown; ! = not active in a repeat. Sampled rows, rich in hits. Any-hit rate of the full collection: about 4.8%. Unless noted, the call rests on the fitted dose curve; in most records, active means well fitted curve in the direction sought with a large enough effect; inconclusive means small, poorly fitted or top-dose-only effect, or another doubt; inactive means no such curve, though single readings can be large; an effect the other way counts as inactive or inconclusive.

SMILES	DRD3 agonist	S2 tox	D3 antag	ATXN2 expr inh	TGFb inhibitor	HepG2 tox
COc1cc(C=C(C(C)=O)C(C)=O)ccc1O	-1	i	0	7%	-3%	-11%
COC(=O)c1sc2cccc(F)c2c1S(=O)(=O)N1CCN(c2cccc(C)c2)C(C)C1 (configuration not stated)	7	i	/	5%	0%	-28%
COc1cc(Cn2c(=O)sc3ccccc32)ccc1OCCC(C)C	-1	i	/	10%	-16%	-73%
C[C@H](NC(=O)c1nc[nH]c1C(=O)NCCCCCNC(=O)OC(C)(C)C)C(=O)OCc1ccccc1	65*	i	171	4%	1%	4%
CCOC(=O)c1nnc2cc(-c3ccccc3)nn2c1C	8	i	-74*	5%	15%	-5%
CN1CCN(CCC(=O)N/N=C/c2cc([N+](=O)[O-])ccc2O)CC1	-24	i	-79*	-8%	-13%	-5%
Cc1cccc(NC(=O)COC(=O)c2ccc3nc(C)c(C)nc3c2)c1	-1	i	-58*	6%	8%	-3%
CCCCCn1c(=O)[nH]c2cc(C(=O)N3CCN(c4cc(Cl)ccc4C)CC3)ccc2c1=O	3	i	/	10%	-6%	0%
c1ccc(-c2csc3ncnc(Sc4nnnn4-c4ccccc4)c23)cc1	/	/	/	/	11µM*	-85%
Cc1ccc(-c2ccc(CN3C(CC(C)C)C(=O)N(Cc4cn(CCC5OCCO5)nn4)CCS3(=O)=O)cc2)cc1 (configuration not stated)	1	35µM*	-22	25µM*	22µM*	11µM*
Cc1nn(-c2cc(C(F)(F)F)ccc2Cl)c2nc(C(F)(F)F)[nH]c(=O)c12	29	?	16	-1%	?	6%
CCN1C[C@H](C)n2c(c(O)c3c(=O)n(Cc4ccc(F)c(Cl)c4)nc(C(=O)NC)c32)C1=O	/	/	/	-4%	/	/
COC(=O)C1=C(C)N(Cc2ccccc2)C(=NCc2ccccc2)N[C@H]1c1cccc(F)c1	5	/	-27	?	?	-112%
CC1CCN(CCC(=O)Nc2ccc3c(c2)CCC3)CC1	-30	i	-59*	6%	?	-20%
Cc1nc(N2CCCC2)ncc1C(=O)N1CCN(c2ccc(Cl)cc2)CC1	3	i	/	-9%	?	-51%
CCCCN(CCCNC(=O)c1ccc2c(c1)NC(=O)CN2C)c1ccccc1	2	18µM*	0	/	?	16µM*
Cc1ccc(N2CC(C(=O)Nc3ccc(Cl)cc3Cl)CC2=O)cc1 (configuration not stated)	4	/	/	/	-1%	3%
COc1ccc(OC)c(CCNC(=O)c2nc(-c3ccc(Cl)cc3)n3c2CCCCC3)c1	7	?	/	-21%	?	-9%
Cn1c(Cn2nnc3ccccc32)nnc1SCC(=O)N1c2ccccc2Sc2ccccc21	-22	i	-55*	-8%	-27%	1%
CSc1ncccc1C(=O)N1CCOc2ccc(C(C)(O)CCn3cccn3)cc2C1 (configuration not stated)	/	i	/	/	/	/
O=C1OCCN1C(=O)[C@H]1[C@H](c2ccc(Cl)cc2)C(c2ccc(F)cc2)=NN1c1ccc(Br)cc1	-34	/	-2	-10%	-91%	-31%
COc1cccc(CN2CCN(c3cccc(C(F)(F)F)c3)CC2)c1OC	-29	i	-73*	-22%	?	-42%
Oc1ccc(Cl)cc1C=Nc1ccccc1Br	-4	i	0	-1%	-5%	-11%
CCCn1c(=O)c2sccc2n2c(CCCC(=O)NCCOC)nnc12	-4	/	/	/	0%	1%
Cc1ccc(S(=O)(=O)NNC(=O)c2ccc(C(=O)N(c3ccccc3)c3ccccc3)cc2)cc1	/	/	/	/	-23%	-17%
SMILES	DRD3 agonist	S2 tox	D3 antag	ATXN2 expr inh	TGFb inhibitor	HepG2 tox
COc1ccc(C2=Nn3c(nnc3-c3ccccc3Cl)SC2)cc1OCC1CC1	/	?	/	?	10µM*	-18%
COc1cc(OC)cc(C(=O)NCc2ccc3c(c2)CCN3C(=O)c2ccccc2)c1	-19	/	/	/	10µM*	-16%
COc1cc(Cl)c(C)cc1N1C(=O)[C@@H]2C[C@H]1CN2Cc1ccccn1	/	i	/	/	/	/
COc1ccc(CN2CCOc3ccc(C(O)c4cccnc4)cc3C2)c(F)c1 (configuration not stated)	/	i	/	/	/	/
O=C1/C(=C\c2ccc(Cl)c(Cl)c2)CN(C(=O)CCN2CCOCC2)C/C1=C/c1ccc(Cl)c(Cl)c1	-21	6.7µM*	-79*	6.7µM*	2.8µM*	16µM*
CCCc1cc(C(=O)Nc2nccs2)cs1	-6	i	-51*	30%	?	-26%
Cc1ccccc1NC(=O)OCc1ccccc1	61*	i	7	53%	4%	2%
Cc1ccc(NC(=S)NC2CC3CCCC(C2)N3Cc2cccs2)cc1 (configuration not stated)	-30	i	-71*	-15%	-5%	-24%
CCc1ccc(C2C(C#N)=C(N)C(C#N)(C#N)C3=CCC(C(C)(C)C)CC32)cc1 (configuration not stated)	-12	i	-93*	-18%	?	-109%
COc1ccc2c(c1OC)C(=O)OC2c1ccc(O)cc1 (configuration not stated)	/	/	/	/	15%	6%
FC(F)(F)c1cccc(-c2cc3nc(NC4CCCCC4)ccn3n2)c1	2	?	15	?	16µM*	-87%
CCCCOc1ccc(C(=O)Nc2cc(-c3cn4cccnc4n3)ccc2OC)cc1	0	/	/	/	-23%	-20%
COc1ccc(NC(=O)Cc2ccccc2)cn1	1	i	5	-16%	2%	-2%
COc1cccc(-c2ncn(CCc3ccccc3OC)c2C(C)C)c1	6	11µM*	15	?	/	/
Clc1cccc(Cc2c(-c3ccco3)nc3ccc(Cl)cn23)c1	-5	/	?	?	18µM*	-113%
